# Laboratory results published in PubChem BioAssay (NCI).
# The panel holds about 83,000 compounds, 20% with a hit somewhere; the sample as a whole holds those more often.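 Compound tested at a single concentration for 48 hours in 96-well plates; a percent growth value below 10 was scored as active.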 Unmarked numbers belong to inactive results. Calls of active or inactive are those of the source.
# How the values were obtained:
# Assay in all cases: NCI-60 one-dose screen, 48 h (100 = growth as untreated, 0 = no growth, -100 = all killed)
# Conditions in all cases: 10 µM
# BT-549 breast = system: BT-549 breast
# MDA-MB-435 melanoma = system: MDA-MB-435 melanoma
# SW-620 colon = system: SW-620 colon
# MCF7 breast = system: MCF7 breast
# HCT-116 colon = system: HCT-116 colon
# KM12 colon = system: KM12 colon
# HCC-2998 colon = system: HCC-2998 colon
SMILES,growth (BT-549 breast),growth (MDA-MB-435 melanoma),growth (SW-620 colon),growth (MCF7 breast),growth (HCT-116 colon),growth (KM12 colon),growth (HCC-2998 colon)
Cc1cc(=O)oc2cc(OCc3cn(CC(O)CO)nn3)ccc12 (configuration not stated),97.5%,116%,74%,109%,98.8%,111%,
Oc1ccc(Cn2cc3c(c2-c2ccccc2)CCc2cnoc2-3)cc1,101%,72.7%,,105%,92.7%,91.5%,102%
CC1=CC2OC34COC3CC(OC(=O)C(F)(F)F)C4(C)C2(C)CC1 (configuration not stated),95.9%,101%,103%,93.7%,96.6%,105%,98.3%
NC(=O)C12C(=O)NC(=O)C1(C(=O)O)C21CCCC1 (configuration not stated),104%,100%,104%,96.3%,101%,113%,114%
O=S(=O)(NC1c2ccccc2Oc2ccccc21)c1ccccc1,,107%,97%,91.5%,84.9%,104%,103%
COc1cccc2c1C(=O)c1c(O)c3c(c(O)c1C2=O)C[C@@](O)(C(=O)COC(=O)c1cccnc1)C[C@@H]3OC1CC(N)C(O)C(C)O1 (some centres not stated),5.42% (active),-87.5% (active),3.34% (active),4.11% (active),6.26% (active),-0.352% (active),-50.3% (active)
COc1cc(C)c2sc3ccccc3c(=O)c2c1NCCN(C)C,93.8%,12%,34.9%,22.2%,43%,65%,28.9%
CCCCCN(CCCCC)C(C)C(O)c1ccc2cc(Cl)c3ccccc3c2c1 (configuration not stated),110%,103%,80%,90.6%,65.7%,103%,97.6%
N#CN1CC[C@H](C(=O)Nc2ncc(-c3ccncc3)s2)C1,-14.7% (active),6.91% (active),7.08% (active),2.99% (active),1.83% (active),-1.2% (active),4.61% (active)
CCOC(=O)CNC(=O)Nc1ccc(Oc2ccc(NC(=O)NCC(=O)OCC)cc2)cc1,111%,95.4%,98%,76.4%,98.1%,105%,93.3%
COC(=O)[C@]12CC[C@@H](C)[C@H](C)[C@@H]1C1=CC[C@@H]3[C@@]4(C)CC(=O)[C@H](O)[C@@](C)(CO)[C@@H]4C(=O)C[C@@]3(C)[C@]1(C)CC2,-31.4% (active),11.4%,1.83% (active),-13.4% (active),-43.1% (active),-37.3% (active),-61.1% (active)
COc1ccc(-c2nnc(COc3ccc(NC(=O)Nc4cccc(C(F)(F)F)c4)cc3F)o2)cc1,82.7%,61.6%,54.3%,88.7%,56.7%,24%,50.9%
CC(C)c1[nH]nc2c(NCc3ccc(-c4ccccn4)cc3)nc(SCCN)nc12,-32% (active),-39.6% (active),5.99% (active),1.59% (active),5.28% (active),5.47% (active),-22.9% (active)
COc1ccc(Cn2cc3c(c2-c2ccccc2)CC(C)(C)c2cnoc2-3)cc1,46.2%,-16.6% (active),13.6%,17.1%,22.9%,29.1%,77.4%
CCN1CCN(c2ccc(Nc3ncnc4c3nnn4CCc3cc(OC)cc(OC)c3)cc2)CC1,,95.4%,102%,85.8%,77.9%,99.1%,109%
COc1cc(Cl)cc(-c2nn(-c3cccc(NC(=O)Nc4cccc(C(F)(F)F)c4)c3)cc2-c2ccncc2)c1,12.9%,-20.9% (active),11.2%,0.3% (active),5.07% (active),9.81% (active),19%
CC(=O)N(O)c1ccc(/C=C/c2ccccc2)cc1,43.5%,55.1%,23.3%,16.7%,19.7%,47.9%,14.3%
CC(=O)Nc1nc(C)c(C(=O)N/N=C/c2cccn2C)s1,,104%,102%,87.5%,111%,105%,70.8%
COc1ccc(/C(=C/c2cc(OC)c(OC)cc2[N+](=O)[O-])C(=O)O)cc1,111%,116%,105%,105%,116%,121%,107%
COc1cc(Nc2ccnc(N3CCN(c4ccnc5cc(Cl)ccc45)CC3)n2)cc(OC)c1,-4.01% (active),1.35% (active),11%,0.585% (active),5.15% (active),8.26% (active),9.25% (active)
Cc1[nH]nc2c(=S)[nH]c(=O)[nH]c12,98.1%,102%,103%,94%,105%,107%,106%
Cc1ccc(S(=O)(=O)Oc2ccccc2-c2ccccc2)cc1,44.3%,-41.5% (active),20.8%,15.9%,14.6%,15.6%,46.3%
CC1(C)CCc2cc(-c3ccn(S(=O)(=O)c4ccc(Cl)cc4)n3)ccc2O1,,85.8%,87.7%,,61.1%,77%,94.3%
CCCCOCC(=O)NC(NP(=O)(N(C)C)N(C)C)C(Cl)(Cl)Cl (configuration not stated),117%,102%,108%,103%,96.6%,133%,103%
O=c1[nH]c(=O)n(C2C[C@@H](O)[C@@H](CO)O2)cc1F (some centres not stated),1.4% (active),37.1%,,20.7%,16.8%,33.4%,-6.77% (active)
